Assay results: the supplement of paper PMC8728848
Shown is part of a subset that was picked to be rich in the strongest signals.

Assays:
Assay in all cases: glycan array binding signal (z-score within array); higher = stronger binding
Details in all cases: glycan notation: IUPAC condensed, linker removed
[1] = target: Fuc(a1-2)Gal(b1-3)GalNAc(b1-3)Gal
How it was run: (§1)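 The binding signal is a Z-score computed within each array. Data were drawn from 3228 arrays in the Consortium for Functional Glycomics database, restricted to those with a known protein sequence. Scores were averaged over arrays of the same protein sequence at different concentrations or buffers, and over linkers, and negative values can be taken as non-binding.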

[2] = target: Fuc(a1-2)Gal(b1-3)GlcNAc(b1-2)Man(a1-3)[Fuc(a1-2)Gal(b1-3)GlcNAc(b1-2)Man(a1-6)]Man(b1-4)GlcNAc(b1-4)GlcNAc
How it was run: as §1

[3] = target: Fuc(a1-2)Gal(b1-4)[Fuc(a1-3)]GlcNAc(b1-3)GalNAc
How it was run: as §1

[4] = target: Fuc(a1-2)Gal6S(b1-3)GlcNAc
How it was run: as §1

[5] = target: Fuc(a1-2)[Gal(a1-3)]Gal(b1-4)GlcNAc(b1-6)GalNAc
How it was run: as §1

[6] = target: Fuc(a1-2)[GalNAc(a1-3)]Gal(b1-3)GlcNAc(b1-2)Man(a1-3)[Fuc(a1-2)[GalNAc(a1-3)]Gal(b1-3)GlcNAc(b1-2)Man(a1-6)]Man(b1-4)GlcNAc(b1-4)GlcNAc
How it was run: as §1

[7] = target: Fuc(a1-2)[GalNAc(a1-3)]Gal(b1-3)GlcNAc(b1-3)GalNAc
How it was run: as §1

[8] = target: Fuc(a1-2)[GalNAc(a1-3)]Gal(b1-4)Glc
How it was run: as §1

[9] = target: Fuc(a1-2)[GalNAc(a1-3)]Gal(b1-4)GlcNAc(b1-3)Gal(b1-4)GlcNAc
How it was run: as §1

[10] = target: Fuc(a1-2)[GalNAc(a1-3)]Gal(b1-4)[Fuc(a1-3)]GlcNAc(b1-3)GalNAc
How it was run: as §1

[11] = target: Fuc(a1-3)[Gal(b1-4)]GlcNAc(b1-4)Gal(b1-4)[Fuc(a1-3)]GlcNAc
How it was run: as §1

[12] = target: Fuc(a1-3)[Gal(b1-4)]GlcNAc(b1-6)GalNAc
How it was run: as §1

[13] = target: Fuc(a1-3)[Gal(b1-4)]GlcNAc6S
How it was run: as §1

Gal(a1-2)Gal = target: Gal(a1-2)Gal
How it was run: as §1

[14] = target: Gal(a1-3)Gal(b1-3)GlcNAc(b1-2)Man(a1-3)[Gal(a1-3)Gal(b1-3)GlcNAc(b1-2)Man(a1-6)]Man(b1-4)GlcNAc(b1-4)GlcNAc
How it was run: as §1

Gal(a1-3)Gal(b1-4)GlcNAc = target: Gal(a1-3)Gal(b1-4)GlcNAc
How it was run: as §1

Gal(b1-3)Gal = target: Gal(b1-3)Gal
How it was run: as §1

[15] = target: Gal(b1-3)GlcNAc(b1-2)Man(a1-3)[GlcNAc(b1-4)][Gal(b1-3)GlcNAc(b1-2)Man(a1-6)]Man(b1-4)GlcNAc(b1-4)GlcNAc
How it was run: as §1

[16] = target: Gal(b1-3)[GlcNAc(b1-6)]GalNAc
How it was run: as §1

[17] = target: Gal(b1-4)GlcNAc(b1-3)Gal(b1-4)GlcNAc
How it was run: as §1

[18] = target: Gal(b1-4)GlcNAc(b1-3)GalNAc
How it was run: as §1

Gal6S(b1-4)Glc = target: Gal6S(b1-4)Glc
How it was run: as §1

[19] = target: GalNAc(a1-3)GalNAc(b1-3)Gal(a1-4)Gal(b1-4)Glc
How it was run: as §1

[20] = target: GalNAc(b1-3)Gal(a1-4)Gal(b1-4)GlcNAc(b1-3)Gal(b1-4)Glc
How it was run: as §1

GalNAc6S(b1-4)GlcNAc = target: GalNAc6S(b1-4)GlcNAc
How it was run: as §1

[21] = target: GlcNAc(a1-4)Gal(b1-4)GalNAc
How it was run: as §1

[22] = target: GlcNAc(a1-4)Gal(b1-4)GlcNAc(b1-3)Gal(b1-4)[Fuc(a1-3)]GlcNAc(b1-3)Gal(b1-4)[Fuc(a1-3)]GlcNAc
How it was run: as §1

[23] = target: GlcNAc(b1-3)Gal(b1-4)GlcNAc
How it was run: as §1

[24] = target: GlcNAc(b1-3)Gal(b1-4)GlcNAc(b1-3)Gal(b1-4)GlcNAc
How it was run: as §1

GlcNAc(b1-6)GalNAc = target: GlcNAc(b1-6)GalNAc
How it was run: as §1

Kdn(a2-3)Gal(b1-4)Glc = target: Kdn(a2-3)Gal(b1-4)Glc
How it was run: as §1

[25] = target: Kdn(a2-3)Gal(b1-4)[Fuc(a1-3)]GlcNAc
How it was run: as §1

Man(a1-3)[Man(a1-6)]Man = target: Man(a1-3)[Man(a1-6)]Man
How it was run: as §1

[26] = target: Neu5Ac(a2-3)Gal(b1-3)GlcNAc(b1-3)GalNAc
How it was run: as §1

[27] = target: Neu5Ac(a2-3)Gal(b1-4)[Fuc(a1-3)]GlcNAc(b1-3)Gal(b1-4)[Fuc(a1-3)]GlcNAc(b1-3)Gal(b1-4)[Fuc(a1-3)]GlcNAc
How it was run: as §1

[28] = target: Neu5Ac(a2-3)Gal(b1-4)[Fuc(a1-3)]GlcNAc(b1-3)GalNAc
How it was run: as §1

[29] = target: Neu5Ac(a2-3)Gal6S(b1-4)[Fuc(a1-3)]GlcNAc
How it was run: as §1

Neu5Ac(a2-6)Gal(b1-4)Glc = target: Neu5Ac(a2-6)Gal(b1-4)Glc
How it was run: as §1

[30] = target: Neu5Ac(a2-6)Gal(b1-4)GlcNAc(b1-2)Man(a1-6)[Gal(b1-4)GlcNAc(b1-2)Man(a1-3)]Man(b1-4)GlcNAc(b1-4)GlcNAc
How it was run: as §1

[31] = target: Neu5Ac(a2-6)Gal(b1-4)GlcNAc(b1-2)Man(a1-6)[Man(a1-3)]Man(b1-4)GlcNAc(b1-4)GlcNAc
How it was run: as §1

[32] = target: Neu5Ac(a2-8)Neu5Ac(a2-3)[Gal(b1-3)GalNAc(b1-4)]Gal(b1-4)Glc
How it was run: as §1

[33] = target: Neu5Ac(a2-8)Neu5Ac(a2-8)Neu5Ac(a2-8)Neu5Ac(a2-3)[GalNAc(b1-4)]Gal(b1-4)Glc
How it was run: as §1

[34] = target: Neu5Ac9Ac(a2-3)Gal(b1-3)GlcNAc
How it was run: as §1

B1: PitA (Streptococcus oralis), G3F8D8 (protein)
chain: MNIRFDFKKVQIIARRLVTLLAILFLCAPISLLNADSTTEPQTTLHKTITPISGQDDKYELSLDITSKLGTETQTDPLDVVLVADLSGSMQNQDVQSFDGRTISRIDALKNTLRGTNGRKGLIDTILSNSNNRLSMVGFGGKIDNKKVDQYWDGNKWRLFRPYWPYERMTKYYDGVSPWDDANTILGWSNNARAAKTAVYNMSIAGGNSIGTESGIGTGTNIGAGLTLANQLMGSARSNAKKVVILLSDGFANMVYDANGYTIYNYNNEDPNIETAPQWFWDRLNNNLNSLSYSLAPTLDGFYSIKFRYSNNVDSITSLQYYMRQHNASIPNEIFSANDEDQLRDSFKDITDKILPLGIHHVSIKDVLSKYVQLLPNGSSEFRVVKEKDGSSEILIENQVTFDTKTTSEGLVEVTAKFSPNYSLEDGARYVLKFTVTSSQEALDAIAGDKKLEAGDAEGSDVNKLYSNKGASVTYSYGIGNSQTKTKEYSDNPTFKPSDPLTVPVEVEWQGVTGARTVITADQPSNVELKLVQKNKNGGSDNQDYRKTNVNVSKNVSNETRNFEKVAKGYQYDLIAPDVPAFTKEIKNVGTESKPSFKVIYKQLPSLTIKKVLEAENNLNKEFRIKVKLTSPDSKPLNGTFGEITVVNGEAEIRVEKRKRWEGILSYLPRGTHYKVEEEAASTNGYHVTYENQEGDLNKDETSIVTNHKLPSLSVTKKVTGVFANLLKSFKITINIRDAQNSPLNGTYTATVNNKRTPLQFTNGRASIDLNKDQTIKIYGLPLDSHYTVEEESNSSRGYQVSYENQEGKLDGDKSATVTNNKNSVPETGVDFLSSTLMLGIILPLGGIFFTILLGYLVVHRRK
glycan array binding signal (z-score) [1]: 10.3
glycan array binding signal (z-score) [2]: 0.06
glycan array binding signal (z-score) [3]: 7.27
glycan array binding signal (z-score) [4]: -0.656
glycan array binding signal (z-score) [5]: 0.131
glycan array binding signal (z-score) [6]: -0.473
glycan array binding signal (z-score) [7]: 4.75
glycan array binding signal (z-score) [8]: -0.125
glycan array binding signal (z-score) [9]: -0.715
glycan array binding signal (z-score) [10]: 5.3
glycan array binding signal (z-score) [11]: 0.05
glycan array binding signal (z-score) [12]: 4.67
glycan array binding signal (z-score) [13]: 0.782
glycan array binding signal (z-score) (Gal(a1-2)Gal): -0.212
glycan array binding signal (z-score) [14]: 3.83
glycan array binding signal (z-score) (Gal(a1-3)Gal(b1-4)GlcNAc): -0.128
glycan array binding signal (z-score) (Gal(b1-3)Gal): -0.7
glycan array binding signal (z-score) [15]: 1.74
glycan array binding signal (z-score) [16]: -0.437
glycan array binding signal (z-score) [17]: -0.586
glycan array binding signal (z-score) [18]: -0.575
glycan array binding signal (z-score) (Gal6S(b1-4)Glc): -0.151
glycan array binding signal (z-score) [19]: -0.395
glycan array binding signal (z-score) [20]: 0.654
glycan array binding signal (z-score) (GalNAc6S(b1-4)GlcNAc): 0.019
glycan array binding signal (z-score) [21]: 5.14
glycan array binding signal (z-score) [22]: 3.75
glycan array binding signal (z-score) [23]: -0.199
glycan array binding signal (z-score) [24]: -0.259
glycan array binding signal (z-score) (GlcNAc(b1-6)GalNAc): 0.138
glycan array binding signal (z-score) (Kdn(a2-3)Gal(b1-4)Glc): -0.512
glycan array binding signal (z-score) [25]: 1.05
glycan array binding signal (z-score) (Man(a1-3)[Man(a1-6)]Man): -0.627
glycan array binding signal (z-score) [26]: -0.148
glycan array binding signal (z-score) [27]: 0.263
glycan array binding signal (z-score) [28]: 3.68
glycan array binding signal (z-score) [29]: -0.322
glycan array binding signal (z-score) (Neu5Ac(a2-6)Gal(b1-4)Glc): -0.522
glycan array binding signal (z-score) [30]: -0.302
glycan array binding signal (z-score) [31]: 0.537
glycan array binding signal (z-score) [32]: -0.463
glycan array binding signal (z-score) [33]: 0.179
glycan array binding signal (z-score) [34]: -0.641
